Results: PubChem BioAssay (Tox21)
Records with an inconclusive call do not appear. Calls of active or inactive are those of the source. Unless noted, calls follow the shape of the dose curve; as a rule, active = well fitted curve in the direction sought with a large enough effect in the repeat runs; inconclusive = weak or mixed curves; inactive = no such curve, though single readings can be large; an effect the other way counts as inactive or inconclusive.

Tests used:
[1] = qHTS assay to identify small molecule antagonists of the thyroid receptor (TR) signaling pathway - cell viability counter screen (AID 743064); also: nearly all actives have a fitted effect of over 50% in size
Procedure, shortened: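 GH3.TRE-Luc cells, 4 h pre-plating; cpd + T3 1 nM final; 37 °C 23.5 h; CellTiter-Fluor 30 min; fluorescence read.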

[2] = qHTS assay to identify small molecule antagonists of the thyroid receptor (TR) signaling pathway (AID 743065); also: series mostly up to about 70 µM; nearly all actives have a fitted effect of over 55% in size
Procedure, shortened: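 Antagonism measured as loss of luciferase signal in GH3 cells stably carrying a TRE-luciferase reporter, co-treated with compound and T3 (1 nM final) for 23.5 h at 37 C. Viability was read in the same well by CellTiter-Fluor.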

[3] = tested on: thyroid hormone receptor (rat, GH3 cells); experiment: qHTS assay to identify small molecule agonists of the thyroid receptor (TR) signaling pathway (AID 743066; calls by dose curve)
[4] = qHTS assay to identify small molecule antagonists of the estrogen receptor alpha (ER-alpha) signaling pathway - cell viability counter screen (AID 743074; calls by dose curve;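 also: HEK293 cells carrying ER-alpha-UAS-bla reporter stimulated with 17beta-estradiol; nearly all actives have a fitted effect of over 45% in size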)
[5] = qHTS assay to identify small molecule antagonists of the estrogen receptor alpha (ER-alpha) signaling pathway using the BG1 cell line - cell viability counter screen (AID 743081);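 also: compound given together with 17beta-estradiol as the ER stimulus; series mostly up to about 70 µM; nearly all actives have a fitted effect of over 45% in size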
Aromatase (Homo sapiens) = Aromatase (Homo sapiens) (UniProt P11511); experiment: qHTS assay to identify aromatase inhibitors (AID 743083); also: series mostly up to about 70 µM; nearly all actives have a fitted effect of over 55% in size
[6] = target: Estrogen receptor (Homo sapiens) (UniProt P03372); experiment: qHTS assay to identify small molecule antagonists of the estrogen receptor alpha (ER-alpha) signaling pathway (AID 743069; active = well fitted curve in the direction sought with a large enough effect in the signal ratio in the repeat runs, not every such curve was filed as active; the % refers to the signal ratio)
Procedure, shortened: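 Antagonist mode: compounds in DMSO were co-added with 17beta-estradiol to ER-alpha-bla HEK293 cells (2% charcoal-stripped serum) and left 18 h at 37C. Reporter inhibition was measured as FRET fluorescence after 2 h LiveBLAzer substrate at room temperature.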

[7] = target: Estrogen receptor (Homo sapiens) (UniProt P03372); experiment: qHTS assay to identify small molecule agonists of the estrogen receptor alpha (ER-alpha) signaling pathway (AID 743075; calls by dose curve;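 also: HEK293 GripTite cells with ER-alpha and UAS-driven beta-lactamase reporter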)
[8] = qHTS assay to identify small molecule antagonists of the estrogen receptor alpha (ER-alpha) signaling pathway using the BG1 cell line (AID 743080; calls by dose curve;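 also: BG1 cells stimulated with 17beta-estradiol alongside compound; series mostly up to about 70 µM; nearly all actives have a fitted effect of over 25% in size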)
Procedure, shortened: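 Seeding, 24 h rest, compound transfer from DMSO, 17beta-estradiol addition, 21.5 h incubation, CellTiter-Fluor (30 min, 37 C), then ONE-Glo (30 min, room temperature): this sequence was run on BG1-Luc-4E2 reporter cells.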

[9] = target: Estrogen receptor (Homo sapiens) (UniProt P03372); experiment: qHTS assay to identify small molecule agonists of the estrogen receptor alpha (ER-alpha) signaling pathway using the BG1 cell line (AID 743079); also: nearly all actives have a fitted effect of over 20% in size
% is scaled to controls: 0 for no effect and ±100 for the full control effect.

Estrogen receptor (Homo sapiens), sequence (P03372 whole entry, looked up): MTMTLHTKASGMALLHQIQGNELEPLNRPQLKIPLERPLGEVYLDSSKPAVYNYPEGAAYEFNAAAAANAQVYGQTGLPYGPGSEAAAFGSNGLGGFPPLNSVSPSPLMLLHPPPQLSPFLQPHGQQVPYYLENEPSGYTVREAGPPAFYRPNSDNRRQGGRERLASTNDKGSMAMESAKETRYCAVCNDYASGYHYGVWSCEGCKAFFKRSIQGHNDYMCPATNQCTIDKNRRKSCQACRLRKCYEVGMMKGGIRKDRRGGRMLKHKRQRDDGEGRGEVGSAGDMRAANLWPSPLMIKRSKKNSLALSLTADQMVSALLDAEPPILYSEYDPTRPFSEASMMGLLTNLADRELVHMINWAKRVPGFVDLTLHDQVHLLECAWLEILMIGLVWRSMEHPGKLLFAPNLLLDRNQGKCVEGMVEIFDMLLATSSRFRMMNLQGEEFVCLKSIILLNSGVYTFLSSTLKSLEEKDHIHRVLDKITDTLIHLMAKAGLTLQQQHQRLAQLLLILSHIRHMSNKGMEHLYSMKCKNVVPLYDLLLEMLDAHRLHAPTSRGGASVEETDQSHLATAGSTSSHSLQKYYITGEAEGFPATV
Aromatase (Homo sapiens), sequence (P11511 whole entry, looked up): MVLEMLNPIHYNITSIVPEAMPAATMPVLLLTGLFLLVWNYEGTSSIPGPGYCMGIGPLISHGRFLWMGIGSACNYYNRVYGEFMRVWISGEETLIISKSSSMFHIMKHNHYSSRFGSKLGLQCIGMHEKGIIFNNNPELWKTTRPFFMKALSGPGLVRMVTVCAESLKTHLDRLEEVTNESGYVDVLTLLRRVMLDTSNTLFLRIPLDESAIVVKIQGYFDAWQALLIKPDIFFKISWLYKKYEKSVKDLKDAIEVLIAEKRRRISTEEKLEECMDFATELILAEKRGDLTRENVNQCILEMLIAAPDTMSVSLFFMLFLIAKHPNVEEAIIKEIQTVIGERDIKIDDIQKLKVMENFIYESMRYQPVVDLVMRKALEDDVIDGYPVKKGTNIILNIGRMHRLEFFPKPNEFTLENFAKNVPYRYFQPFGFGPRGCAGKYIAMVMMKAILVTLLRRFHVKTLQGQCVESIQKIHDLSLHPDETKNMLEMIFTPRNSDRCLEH

CN[C@@H]1[C@@H](O)[C@@H](O[C@@H]2[C@H](O)[C@H](O[C@H]3OC(CN)=CC[C@H]3N)[C@@H](N)C[C@H]2N)OCC1(C)O (stereo partly drawn)
inactive: Potency [1] | Potency [2] | Potency [3] | Potency [4] | outcome [5] | outcome (Aromatase (Homo sapiens))

CN(C)CCCNCCC#N
inactive: Potency [1] | Potency [2] | Potency [3] | Potency [4] | outcome [5] | outcome (Aromatase (Homo sapiens))

NS(=O)(=O)c1ccccc1OC(F)(F)F
inactive: Potency [1] | Potency [4] | outcome [5] | outcome (Aromatase (Homo sapiens))

CC(=O)OCCCc1ccccc1
inactive: Potency [1] | Potency [2] | Potency [3] | Potency [4] | outcome [5] | outcome (Aromatase (Homo sapiens))

C=C(C)C(=O)OC
inactive: Potency [1] | Potency [2] | Potency [3] | outcome [5] | outcome (Aromatase (Homo sapiens))

CCCC(C)CC (stereo not drawn)
inactive: Potency [1] | Potency [2] | Potency [3] | Potency [4] | outcome [5] | outcome (Aromatase (Homo sapiens))

NS(=O)(=O)c1cc2c(cc1Cl)NC(C(Cl)Cl)NS2(=O)=O (stereo not drawn)
inactive: Potency [1] | Potency [2] | Potency [3] | Potency [4] | outcome [5] | outcome (Aromatase (Homo sapiens))

COc1cc2c3cc1Oc1cc(ccc1O)C[C@@H]1c4c(cc(OC)c(O)c4Oc4ccc(cc4)C[C@@H]3N(C)CC2)CC[N+]1(C)C
inactive: Potency [1] | Potency [2] | Potency [3] | Potency [4] | outcome [5] | outcome (Aromatase (Homo sapiens))

COCCOCCOCCOC
inactive: Potency [1] | Potency [2] | Potency [3] | Potency [4] | outcome [5] | outcome (Aromatase (Homo sapiens))

O=S(=O)(O)SSS(=O)(=O)O
inactive: Potency [1] | Potency [2] | Potency [3] | Potency [4] | outcome [5] | outcome (Aromatase (Homo sapiens))

O=C(Nc1cccc(C2=NCCN2)c1)Nc1cccc(C2=NCCN2)c1
inactive: Potency [1] | Potency [6] | Potency [4] | Potency [7] | outcome [8] | outcome [5] | outcome (Aromatase (Homo sapiens))

O=c1cc(O)c(Cl)c[nH]1
inactive: Potency [1] | Potency [4] | outcome [5] | outcome (Aromatase (Homo sapiens))

CN(C1CCCCC1)S(=O)(=O)c1ccccc1N
inactive: Potency [1] | Potency [2] | Potency [3] | Potency [4] | outcome [5] | outcome (Aromatase (Homo sapiens))

C=CCOc1c(Br)cc(C(C)(C)c2cc(Br)c(OCC=C)c(Br)c2)cc1Br
inactive: Potency [1] | Potency [6] | Potency [4] | Potency [7] | Potency [9] | outcome [8] | outcome [5] | outcome (Aromatase (Homo sapiens))

O=CO
inactive: activity change, negative = cytotoxic [1] -0.961% [at 8.44 µM] | activity, negative = inhibition [2] -3.91% [at 8.44 µM] | activation [3] 0.246% [at 8.08 µM] | activity, negative = cytotoxicity [4] 6.52% [at 6.72 µM] | activity change, negative = cytotoxicity [5] 0.807% [at 8.47 µM] | activity, negative = inhibition (Aromatase (Homo sapiens)) 10.9% [at 8.47 µM]

BrC/C=C/CBr
inactive: Potency [1] | Potency [2] | Potency [3] | Potency [4] | outcome [5] | outcome (Aromatase (Homo sapiens))

C=COCCOCCOC=C
inactive: Potency [1] | Potency [2] | Potency [3] | Potency [4] | outcome [5] | outcome (Aromatase (Homo sapiens))

Cn1c(=O)c2c(ncn2CC2OCCO2)n(C)c1=O
inactive: Potency [1] | Potency [2] | Potency [3] | Potency [4] | outcome [5] | outcome (Aromatase (Homo sapiens))

CO/N=C(/C(=O)N[C@@H]1C(=O)N2C(C(=O)O)=C(Cn3nnc(C)n3)CS[C@H]12)c1csc(N)n1
inactive: Potency [1] | Potency [2] | Potency [3] | outcome [5]

CNCc1ccccc1
inactive: Potency [1] | Potency [2] | Potency [3] | Potency [4] | outcome [5] | outcome (Aromatase (Homo sapiens))

N#CCCOCCOCCC#N
inactive: Potency [2] | Potency [3] | Potency [6] | Potency [4] | Potency [7] | Potency [9] | outcome [8] | outcome [5] | outcome (Aromatase (Homo sapiens))

O=[Si]=O
inactive: Potency [2] | Potency [3] | Potency [6] | Potency [4] | Potency [7] | Potency [9] | outcome [8] | outcome [5] | outcome (Aromatase (Homo sapiens))

C[Si]1(C)N[Si](C)(C)N[Si](C)(C)N1
inactive: Potency [2] | Potency [3] | Potency [6] | Potency [4] | Potency [7] | Potency [9] | outcome [8] | outcome [5] | outcome (Aromatase (Homo sapiens))
